Measured values published in PubChem BioAssay (Tox21).
Results filed as inconclusive are left out. Entries that show only a call come without a potency. Unmarked numbers belong to inactive results. Activity calls are given as the source filed them. Calls come from the whole dose curve.

Assay: qHTS assay to identify small molecule agonists of the endoplasmic reticulum stress response signaling pathway - cell viability counter screen (AID 1159517); note: nearly all actives have a fitted effect of over 50% in size
Settings: ESRE-bla HeLa viability, CellTiter-Glo luminescence, 5 h; series mostly up to 61 µM
Description: U.S. Tox21 Program National Center for Advancing Translational Sciences [NCATS] NIH Chemical Genomics Center [NCGC] U.S. Environmental Protection Agency [EPA] National Institutes of Environmental Health Sciences [NIEHS] National Toxicology Program [NTP] U.S. Food and Drug Administration [FDA] Tox21 Assay Overview: Endoplasmic Reticulum (ER) plays an important role in cellular signaling, protein folding/maturation, stress response, lipid biosynthesis, calcium storage and release etc. Under stress conditions, proteins in ER misfold or unfold, and leading to the expression of ER stress responsive genes. ER stress has been associated with a variety of pathophysiological conditions such as cancer, inflammation, neurodegenerative diseases, diabetes, ischemic heart disease etc. To identify the compounds that induce ER stress response, an ER stress reporter cell line, CellSensor ESRE-bla HeLa (Life Technologies, Carlsbad, CA) containing a beta-lactamase reporter gene under control of the Endoplasmic reticulum Stress Response Element (ESRE) was used to screen Tox21 10K compound library. The cytotoxicity of the Tox21 compound library against the ESRE-bla HeLa cell line was tested in parallel by measuring cell viability using the CellTiter-Glo assay in the same wells.
Tox21 Assay Protocol Summary: ESRE-bla HeLa cells were dispensed at 1,500 cells/6 uL of assay medium per well into black wall/clear-bottom 1536-well plates using a Multidrop Combi (ThermoFisher Scientific, Waltham, MA) dispenser. After the assay plates were incubated at 37 C and 5% CO2 for an overnight, 23 nL of compounds dissolved in DMSO, positive controls or DMSO only was transferred to the assay plate by a Pintool station (Kalypsys, San Diego, CA). The assay plates were incubated at 37 C and 5% CO2 for 5 hr. One uL of LiveBLAzer B/G FRET substrate (Life Technologies) was added using a FRD (Flying Reagent Dispenser, Aurora Discovery, San Diego, CA) and the plates were incubated at room temperature for 2 hr. Fluorescence intensity (405 nm excitation, 460 nm and 530 nm emissions) was measured using an Envision plate reader (PerkinElmer, Shelton, CT). For cytotoxicity, 4 ul/well of CellTiter-Glo reagent was added into the assay plates using an FRD. After 30 min incubation at room temperature, the luminescence intensity was measured using a ViewLux plate reader (PerkinElmer).
With `COc1cc2nc(Cl)nc(N)c2cc1OC` the Potency was “inactive”.
In the case of `Nc1ccc(S(=O)(=O)Nc2ccccc2)cc1`, the Potency is reported as “inactive”.
With `C=CC(=O)OCCOCCOCCOCCOC(=O)C=C` the Potency was “inactive”.
In the case of `O=CC1CC=CCC1` (stereo not given), the Potency is reported as “inactive”.
With `CCCCC(=O)OCC(=O)[C@H]1[C@H](C)C[C@H]2[C@@H]3C[C@H](F)C4=CC(=O)C=C[C@]4(C)[C@@]3(F)[C@@H](O)C[C@@]21C` the Potency was “inactive”.
For `NCCCN1CCOCC1`, the Potency was “inactive”.
For `O=[N+]([O-])c1ccc(NCCO)c(OCCO)c1`, the Potency was “inactive”.
In the case of `CNCCCCOc1ccccc1Cc1ccccc1`, the Potency is reported as “inactive”.
With `C=CC(=O)OCCOc1ccccc1` the Potency was “inactive”.
With `CCOC(=O)Cc1cccc2ccccc12` the Potency was “inactive”.
With `CCCCc1nc2cccnc2n1Cc1ccc(-c2ccccc2-c2nnn[nH]2)cc1` the Potency was “inactive”.
With `COc1ccc(C(=O)N2CCN(CC(=O)N3CCOCC3)CC2)cc1` the Potency was “inactive”.
With `NC(=O)C(c1ccccc1)(c1ccccc1)[C@@H]1CCN(CCc2ccc3c(c2)CCO3)C1` the Potency was “inactive”.
For `CC(CSC(=O)c1ccccc1)C(=O)N1C[C@@H](Sc2ccccc2)C[C@H]1C(=O)O` (stereo not given in full), the Potency was “inactive”.
With `CCOC(=O)c1cccnc1` the Potency was “inactive”.
In the case of `C[N+]1(CC2COC(c3ccccc3)(C3CCCCC3)O2)CCCCC1` (stereo not given), the Potency is reported as “inactive”.
With `COCCCN1CCC(NC(=O)c2cc(Cl)c(N)c3c2OCC3)CC1` the Potency was “inactive”.
With `O=C(Nc1ccc(S(=O)(=O)N2CCOCC2)cc1)c1cc(Cl)ccc1NS(=O)(=O)c1ccc(Cl)s1` the Potency was “inactive”.
With `CCC(C)(C)CC` the Potency was “inactive”.
For `CC(C)=CCC/C(C)=C/CC/C(C)=C/CO`, the Potency was “inactive”.
With `Cc1cccc(C)c1NC(=O)CN(CC(=O)O)CC(=O)O` the Potency was “inactive”.
In the case of `O=C1CCCCCCCCCCCC(=O)OCCO1`, the Potency is reported as “inactive”.
With `C[Si](C)(CCCN)O[Si](C)(C)CCCN` the Potency was “inactive”.
With `c1ccc(C(O[C@H]2CCCN(CCc3ccc4c(c3)OCO4)C2)c2ccccc2)cc1` the Potency was “inactive”.
For `COC(C)(C)CCO`, the Potency was “inactive”.
In the case of `C/C=C/C(=O)CC`, the activity change, negative = cytotoxicity is reported as 28.8% [at 15.1 µM].
With `ClCCOCCOCCCl` the Potency was “inactive”.
With `Cc1cc(C(=O)O)ccc1[N+](=O)[O-]` the Potency was “inactive”.
In the case of `CCCn1cnc2c1c(=O)n(CCCCC(C)=O)c(=O)n2C`, the Potency is reported as “inactive”.
For `Cc1[nH]c(C)c(Cl)c(=O)c1Cl`, the Potency was “inactive”.
For `CC[N+]1(CC)CCC(=C(c2ccccc2)c2ccccc2)C1C` (stereo not given), the Potency was “inactive”.
In the case of `CCCCCCCCO[C@@H]1O[C@H](CO)[C@@H](O)[C@H](O)[C@H]1O`, the Potency is reported as “inactive”.
In the case of `CC(CC=O)c1ccccc1` (stereo not given), the Potency is reported as “inactive”.
In the case of `CCN(CC)CCNc1ccc(CNC=O)c2sc3ccc(OC)cc3c(=O)c12`, the Potency is reported as “inactive”.
With `C[C@@H](c1ncncc1F)C(O)(Cn1cncn1)c1ccc(F)cc1F` (stereo not given in full) the Potency was “inactive”.
In the case of `CCCCC(CC)COC(=O)COc1ccc(Cl)cc1Cl` (stereo not given), the Potency is reported as “inactive”.
In the case of `O=C(O)CC(=O)C(=O)O`, the Potency is reported as “inactive”.
With `CCCCC` the Potency was “inactive”.
In the case of `CCN(CC)c1ccc(C(=C2C=CC(=[N+](CC)CC)C=C2)c2cc(S(=O)(=O)O)ccc2S(=O)(=O)[O-])cc1`, the Potency is reported as “inactive”.
With `COC(C)OC` the Potency was “inactive”.
